# In all, about 48,000 compounds went through this assay and about 120 (0.25%) were called active. About 4% were inconclusive and are not listed. Calls come from the whole dose curve; as a rule, active = well fitted activation curve with a large enough effect; inconclusive = small, poorly fitted or top-dose-only effect, or another doubt; inactive = no such curve, though single readings can be large or run the other way. The sample as a whole holds a higher share of actives than the screen did.
# Experiment: Primary qHTS for Identification of Small Molecule Activators of Huntingtin-Antisense Promoter Activity; note: nearly all actives have a fitted effect of over 55% in size
# Conditions: HEK293 HTT-AS promoter firefly luciferase reporter, 24 h; series mostly up to 57.5 µM; activity change, positive = activation: at the top concentration
# Source text: Assay Provider: Russell L. Margolis M.D.
# Department Neurology, Johns Hopkins University School of Medicine, Baltimore, MD
# Huntington's Disease (HD) is a neurodegenerative disorder caused by a CAG repeat expansion in exon 1 of huntingtin (HTT). While there are currently no disease-modifying treatments for HD, recent efforts have focused on development of nucleotide-based therapeutics to lower HTT expression. As an alternative to siRNA or oligonucleotide methods, we hypothesized that suppression of HTT expression might be accomplished by small molecules that either (1) directly decrease HTT expression by suppressing HTT promoter activity or (2) indirectly decrease HTT expression by increasing the promoter activity of HTT-AS, the gene antisense to HTT that appears to inhibit expression of HTT.
# We developed and employed a high throughput screen for modifiers of HTT and HTT-AS promoter activity using luminescent reporter HEK293 cells; of the 52,041 compounds tested, we identified 898 replicable hits. We used a rigorous stepwise approach to assess compound toxicity and the capacity of the compounds to specifically lower huntingtin protein in 5 different cell lines, including HEK293 cells, HD lymphoblastoid cells, mouse primary neurons, HD iPSCs differentiated into cortical-like neurons, and HD hESCs. We found no compounds which were able to lower huntingtin without lowering cell viability in all assays, though the potential efficacy of a few compounds at non-toxic doses could not be excluded.
# SEQUENCE No. (1, 2, 3, etc.); […] (e.g., Cells, Incubation, Reagent, etc.); VALUE and DESCRIPTION.
# 1; Reagent; 4 uL; 2,500 Hek293 luciferase reporter cells per wells
# 3; Compound; 23 nL; Control inhibitor / compound library
# 5; Reagent; 2.5 uL; Firefly Luc reagent; Dual-Glo Luciferase Reporter Assay System (Promega)
# 6; Time; 10 min; room temperature incubation
# 7; Detection; Luminescence; FLuc
# NOTES (numbers refer to sequence above)
# 1; High-throughput screening, measuring luminescence from a Hek293 luciferase reporter, was performed in 1,536 well white-walled tissue-culture treated plates. 2,500 cells were plated in 4 µL of Opti-MEM per well using a Multidrop Combi Reagent Dispenser (ThermoFisher).
# 2; Assay plates were cultured for 24 hours.
# 3; Control inhibitor (PTC124; final concentration of 50 uM) and compound library (at final concentrations of 460 nM - 57.5 uM) were added to the assay plate using the Kalypsis Pintool Robotic System equipped with 1536 pinheads.
# 4; Cells were then incubated for 24 hours at 37 degrees C prior to luminescence measurements.
# 5; In all cases, luminescence was measured using the Dual-Glo Luciferase Reporter Assay System (Promega) following the manufacturer's instructions.
# 6; Room temperature incubation.
# 7; Luminescence signal was obtained using the PerkinElmer ViewLux plate reader. Results were normalized to vehicle control (0% activity) and zero RLU (-100% activity).
# Potency is the fitted concentration of half-maximal effect.
SMILES,"activity change, positive = activation",Potency
CCOc1ccc(NC(=O)CC2C(=O)N(c3cccc(OC)c3)C(=O)N2C2CCCCC2)cc1 (centres undefined),-6.38% (inactive),–
Cc1nc(SCC(=O)Nc2ccc(C(=O)O)cc2)n[nH]1,-6.31% (inactive),–
CCOC(=O)N1CCC(NC(=O)c2cnn(-c3cccc(C)c3)c2C2CCN(C(=O)OC(C)(C)C)CC2)CC1,7.44% (inactive),–
Cc1ccc(S(=O)(=O)N(Cc2nc(-c3ccc(Cl)cc3)no2)C2CCCCC2)cc1,-26.2% (inactive),–
Cc1ccc(C)c(Cn2c(C)c(CNCc3ccc(F)cc3)c(C(=O)O)c2C)c1,-17.8% (inactive),–
Cc1ccc(-c2cnc(NCc3ccc(C(C)C)cc3)n2C)cc1,-15.5% (inactive),–
CCOC(=O)c1oc2ccc(S(=O)(=O)n3nc(-c4ccccc4OC)cc3N)cc2c1C,-34% (inactive),–
Cc1cc(Cl)ccc1OCC(=O)N(Cc1ccc(N(C)C)cc1)C1CCS(=O)(=O)C1 (centres undefined),-14.8% (inactive),–
COc1ccc(-n2c(=O)c3ccccc3n(Cc3ccccc3Cl)c2=O)cc1,-22.4% (inactive),–
Cc1ccc2onc(CC(=O)N3CCN(c4ccc(Cl)cc4)CC3)c2c1,-13.9% (inactive),–
CC(C)(C)c1ccc(C(=O)NCC(c2ccc(Cl)cc2)N2CCOCC2)cc1 (centres undefined),-34.2% (inactive),–
CC1CCN(c2nc3ccc(C(=O)N4CCN(c5ccccc5)CC4)cc3s2)CC1,-77.4% (inactive),–
COc1ccc(Cn2ccn(CC(=O)Nc3cc(C)ccc3C)c(=O)c2=O)cc1,-13.3% (inactive),–
CCN(CC)c1ccc(NC(=O)CN2C(=O)c3cccnc3Oc3ccc(Cl)cc32)c(C)c1,-5.22% (inactive),–
COc1ccc(Cn2ccnc2SCC(=O)NCc2ccco2)cc1,1.47% (inactive),–
CCC(=O)N1c2ccccc2CC1C(=O)N1CCN(c2ccccc2F)CC1 (centres undefined),-5.95% (inactive),–
COc1ccc(Cn2c(=O)c3oc4ccccc4c3n(CC(=O)Nc3ccc(F)cc3F)c2=O)cc1,2.09% (inactive),–
COc1ccccc1NC(=O)C1=C(C)Nc2nc(SCC(=O)c3ccc(C)cc3)nn2C1c1ccccc1C (centres undefined),2.53% (inactive),–
Cc1ccc(-c2noc(-c3nnn(-c4cccc(C(F)(F)F)c4)c3N)n2)cc1,-1.74% (inactive),–
NCC[C@H](O)C(=O)N[C@@H]1C[C@H](N)[C@@H](O[C@H]2O[C@H](CN)[C@@H](O)[C@H](O)[C@@H]2O)[C@H](O)[C@@H]1O[C@H]1O[C@H](CO)[C@@H](O)[C@H](N)[C@@H]1O,"-2.89% [at 0.74 µM, percent change from vehicle, -100% = no light] (inactive)",–
CCSc1nnc2c(n1)OC(c1ccc(OCC(=O)O)cc1)Nc1ccccc1-2 (centres undefined),1.7% (inactive),–
CCCC(=O)Nc1ccc(NC(=O)c2sc3ccccc3c2Cl)cc1,-35.3% (inactive),–
Cc1cc(C)cc(OCC(=O)Nc2c(C(=O)c3ccccc3)oc3ccccc23)c1,-4.18% (inactive),–

SMILES,"activity change, positive = activation",Potency
COc1cc(-c2cc3n(C)c(C)c(CCC(=O)Nc4ccc(F)cc4)c(=O)n3n2)cc(OC)c1OC,-7.63% (inactive),–
COc1ccc(-c2nc3c4ccccc4n(CC(=O)Nc4ccc(C(C)=O)cc4)c(=O)n3n2)cc1,0.837% (inactive),–
COc1ccc(Cl)cc1NC(=O)CSc1nc2ccccc2c2nc(-c3ccccc3)nn12,-1.33% (inactive),–
Cn1c(=O)c(=O)n(C)c2cc(NC(=O)c3ccccc3Br)ccc21,-0.646% (inactive),–
CCC(=O)N1CCc2cc(S(=O)(=O)NC(C(=O)NCCc3ccc(C)cc3)C(C)C)ccc21 (centres undefined),-1.83% (inactive),–
O=C(NCc1ccccc1)C(=O)NCC(c1ccco1)S(=O)(=O)c1ccc(Cl)cc1 (centres undefined),-27.8% (inactive),–
CCOC(=O)c1c(C)[nH]c(C)c1S(=O)(=O)N1CCCC(C(=O)NCc2ccccc2Cl)C1 (centres undefined),-16.6% (inactive),–
Cc1ccccc1CNC(=O)CSc1nnc(C)c2c(C)n(-c3ccccc3)nc12,-26.1% (inactive),–
CC(=O)c1ccc(NC(=O)c2nc(-c3ccc(C)cc3)n3c2CCCCC3)cc1,-31.3% (inactive),–
COc1cc(C(=O)Nc2ccc(OCc3cc(=O)n4ccc(C)cc4n3)cc2)cc(OC)c1OC,-0.483% (inactive),–
Cc1ccccc1CCNC(=O)C1CCN(c2nc3ccccc3nc2C(F)(F)F)CC1,-6.9% (inactive),–
CCn1cc(C(=O)N2CCN(c3cc(Cl)ccc3C)CC2)c(=O)c2cc(S(=O)(=O)N3CCCC3)ccc21,"10.5% [at 11.5 µM, percent change from vehicle, -100% = no light] (inactive)",–
Cc1cc(C)cc(NC(=O)Cn2c(=O)c3ccccc3n3nncc23)c1,-1.71% (inactive),–
COc1ccc(NC(=O)CCCc2nnc3n(CCC(C)C)c(=O)c4sccc4n23)c(OC)c1,-3.2% (inactive),–
Cc1ccc2nc(CNC(=O)c3ccccc3)[nH]c2c1,–,4470 nM (active)
COc1cccc(C(=O)Nc2ccc3oc(-c4ccc5ccccc5c4)nc3c2)c1,17.6% (inactive),–
CCOc1ccc(-c2cc3c(=O)n(CC(=O)NCc4ccc(OC)cc4)ccn3n2)cc1,–,447 nM (active)
CCOc1ccc(CCNC(=O)c2csc3c2CCCCC3)cc1,-21.7% (inactive),–
CCOc1ccc(CNC(=O)c2ccc3c(c2)nnn3C2CCCC2)cc1,4.86% (inactive),–
CSc1ccc(NC(=O)Cn2nnnc2-c2ccccc2F)cc1,2.75% (inactive),–
COc1ccc(C(=O)Nc2ccc(-n3nncc3-c3ccccc3)cc2)cc1OC,-6.93% (inactive),–
Cc1ccc(OCC(=O)OCc2cc(=O)n3nc(C4CC4)sc3n2)cc1C,-14.4% (inactive),–
CCOC(=O)c1c(NC(=O)Cc2coc3ccc(CC)cc23)sc2c1CCC2,-19.1% (inactive),–

SMILES,"activity change, positive = activation",Potency
O=C(Nc1cc(-c2nc3ccccc3o2)ccc1Cl)c1cc([N+](=O)[O-])ccc1N1CCOCC1,4.83% (inactive),–
CCOc1cc(C=C2C(=O)N(c3ccccc3)N=C2C)cc(Cl)c1OCC(=O)OC,-27.3% (inactive),–
Cc1nn(-c2ccc(F)cc2)c(-n2cccc2)c1C(=O)N1CCN(c2ccccc2)CC1,-22.6% (inactive),–
Cc1nnc(SCC(=O)NCc2ccccc2Cl)c2nn(-c3ccccc3)c(C)c12,-52.7% (inactive),–
CC(C)CCNC(=O)CSc1nc2ccccc2nc1Cc1ccc(Cl)cc1,-6.39% (inactive),–
COc1cccc(-n2cc(C(=O)NCc3cccc(Cl)c3)c3ccccc3c2=O)c1,-25.7% (inactive),–
COc1ccc(CC(=O)N2CC(=O)Nc3ccc(Br)cc3C2c2ccc(F)cc2)cc1OC (centres undefined),-15.1% (inactive),–
O=C(CN1C(=O)COc2ccc(S(=O)(=O)N3CCOCC3)cc21)N1CCN(c2cccc(Cl)c2)CC1,-14.6% (inactive),–
CCOC(=O)C1CCCN(S(=O)(=O)c2cc(-c3cc(C)no3)ccc2OC)C1 (centres undefined),-4.74% (inactive),–
O=S(=O)(c1ccc2nc(N3CCN(c4cccc(Cl)c4)CC3)ccc2c1)N1CCCCC1,-6.05% (inactive),–
Cc1cccc(N2CCN(C(=O)CCn3c(=O)c4cccn4c4cccnc43)CC2C)c1 (centres undefined),-33.7% (inactive),–
COc1ccc(CCNC(=O)c2ccc(CSCc3ccc(C)cc3)o2)cc1OC,-31.8% (inactive),–
CCCCOc1ccc(C(=O)Nc2cccc(-c3nc4ccccc4o3)c2C)cc1,-12.4% (inactive),–
O=C(CSc1nccn1-c1ccc(F)cc1)Nc1cccc2ccccc12,-9.33% (inactive),–
CSc1ccc(C2C(C(=O)Nc3ccccc3)=C(C)Nc3nc4ccccc4n32)cc1 (centres undefined),-8.48% (inactive),–
Cc1ccc(CN2C(=O)SC(Nc3ccccc3)C2=O)cc1 (centres undefined),-13.4% (inactive),–
Cc1ccccc1OCCSc1nc2ccc(NC(=O)c3ccco3)cc2s1,-25% (inactive),–
COc1ccc(-c2nc3ccc(C(=O)NCc4ccc(C)cc4)cc3nc2-c2ccc(OC)cc2)cc1,-8.79% (inactive),–
COc1ccc(-c2cn3nc(N4CCC(C(=O)Nc5cccc(C)c5C)CC4)sc3n2)cc1,-3.6% (inactive),–
CCOc1ccc(NC(=O)c2c(NC(=O)Cc3ccccc3)sc3c2CCC(C)C3)cc1 (centres undefined),-28.3% (inactive),–
COc1ccc(CNS(=O)(=O)c2cc3c4c(c2)CCN4C(=O)CC3)cc1,-21.3% (inactive),–
COc1ccc2c(c1)c(N1CCCC1=O)c(C(=O)Nc1ccccc1C(F)(F)F)n2C,-2.97% (inactive),–
COc1cc(-c2nnn(CC(=O)NCc3ccccc3)n2)cc(OC)c1OC,-17.2% (inactive),–

SMILES,"activity change, positive = activation",Potency
Cc1ccc(Cl)cc1N(C)C(=O)C1CCCN(c2ncnc3onc(-c4ccc(F)cc4)c23)C1 (centres undefined),-34% (inactive),–
Cc1ccc(C(=O)Nc2cc3c(cc2N2CCCC2)n(C)c(=O)c(=O)n3C)cc1,-7.49% (inactive),–
Cc1cccc(N2CCN(c3ccc(C(=O)O)cc3NC(=O)c3ccccc3F)CC2C)c1 (centres undefined),-19.7% (inactive),–
CC(C)c1ccc(C2CC(=O)N3CN(C4CCCCC4)CSC3=C2C#N)cc1 (centres undefined),-23% (inactive),–
CCCOC(=O)c1c(NC(=O)c2cc3nc(-c4ccc(OC)cc4)cc(C(F)(F)F)n3n2)sc2c1CCCC2,-19.6% (inactive),–
CC[C@]12C=CCN3CC[C@@]4(c5cc([C@@]6(C(=O)OC)C[C@H]7C[C@@H](C(C)(F)F)CN(Cc8c6[nH]c6ccccc86)C7)c(OC)cc5N(C)[C@H]4[C@@](O)(C(=O)OC)[C@H]1OC(C)=O)[C@@H]32,-39.3% (inactive),–
COc1ccc(CCNC(=O)c2ccc(-n3c(C)cc4c3CCCC4)cc2)cc1OC,9.05% (inactive),–
Cc1ccc(NC(=O)CSc2nc3c([nH]c4ccccc43)c(=O)n2-c2ccccc2)cc1Cl,-32.6% (inactive),–
Cc1cccc(S(=O)(=O)c2cn(Cc3ccccc3)c3cc(N4CCOCC4)c(F)cc3c2=O)c1,-22% (inactive),–
Cc1cc(Cl)ccc1NC(=O)Cc1ccc(NC(=O)N2CCCCc3ccccc32)cc1,-3.06% (inactive),–
CCc1ccc(C2C(C(=O)Nc3ccccc3)=C(C)Nc3c(C(=O)Nc4ccc(C)cc4)cnn32)cc1 (centres undefined),-28.5% (inactive),–
O=c1c(=O)n(Cc2c(F)cccc2Cl)ccn1Cc1ccccc1,-4.92% (inactive),–
CCCN(CCC)C(=O)C(Cc1ccccc1)NS(=O)(=O)c1ccc2c(c1)c(=O)n(C)c(=O)n2C (centres undefined),-13.7% (inactive),–
Cc1cc2c(cc1S(=O)(=O)CCC(=O)Nc1ccc(OC(F)(F)F)cc1)OCC(=O)N2,-17.4% (inactive),–
CSc1ccccc1-c1nnc(NC(=O)c2ccc3c(c2)OCCO3)o1,23.7% (inactive),–
CC(=O)c1ccc(NC(=O)c2nc3nc(C)cc(C(F)F)n3n2)cc1,-1.75% (inactive),–
COc1ccc(NC(=O)COCc2cc(-c3ccco3)on2)cc1,7.49% (inactive),–
COc1cc2[nH]c(=O)n(Cc3ccc(C(=O)NCc4ccc(C)cc4)cc3)c(=O)c2cc1OC,-17% (inactive),–
O=C(CN1CCSc2ccccc21)N1CCN(c2ccccc2)CC1,-22.4% (inactive),–
CC(=O)c1ccc(S(=O)(=O)N2CCC(Oc3ccc(-n4cnnn4)cc3)CC2)cc1,-15.4% (inactive),–

# Reference: PubChem BioAssay AID1508624 (National Center for Advancing Translational Sciences (NCATS), 2021)
